# Screens as filed in PubChem BioAssay.
# Rows were chosen to be rich in hits. Some 7.5% of all compounds tested hit in one or more screens of this group.
# FMDV inh: foot and mouth disease virus antiviral activity. FMDV antiviral cell-based qHTS. Potency, µM (highest dose often 57.9 µM), usual class: inhibitors. AID 1159524. 1.2% of 410,000 active; calls by dose curve; tested in HEK293T cells; note: read-out not given here; nearly all actives have a fitted effect of over 45% in size
# VACV Venus inh: vaccinia inhibition (Venus reporter) | Vaccinia virus Venus reporter expression, fluorescence | Potency, µM (series often up to 36.5 µM), usual class: inhibitors | 0.46% of 330,000 active; calls by dose curve; tested in A549 cells; note: nearly all actives have a fitted effect of over 30% in size
# HCMV antiviral: human cytomegalovirus inhibition; HFF cells, HCMV-luciferase reporter, 72 h; hits give low values; activity change, negative = inhibition, % at 57.5 µM; 4.5% of 410,000 active; AID 1259415; in the data active = activity change below about -60%; inconclusive = no clear call, values can overlap the other calls; inactive = above about -39%
#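 Luciferase read-out from HCMV-luciferase-infected HFFs (MOI 1 PFU/cell) 72 h post infection at 37C; compounds added after 16 h cell attachment; activity normalized between buffer-only basal and Salinomycin (10uM) inhibitor controls.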
# VACV mCherry inh: inhibitors of vaccinia virus infection (mCherry reporter signal); AID 720579; Vaccinia virus mCherry reporter infection, fluorescence; 0.63% of 310,000 active; Potency, µM (top dose mostly 36.5 µM), actives largely listed as inhibitors; calls by dose curve; tested in A549 cells; note: nearly all actives have a fitted effect of over 35% in size
# Giardia FBPA inh: Giardia lamblia aldolase inhibition. A8B2U2. purified Giardia FBPA. Potency, µM (titrated, usually from 59.6 µM), usual class: inhibitors. 0.71% of 290,000 active; note: nearly all actives have a fitted effect of over 55% in size
# Target sequence (A8B2U2 whole entry, looked up): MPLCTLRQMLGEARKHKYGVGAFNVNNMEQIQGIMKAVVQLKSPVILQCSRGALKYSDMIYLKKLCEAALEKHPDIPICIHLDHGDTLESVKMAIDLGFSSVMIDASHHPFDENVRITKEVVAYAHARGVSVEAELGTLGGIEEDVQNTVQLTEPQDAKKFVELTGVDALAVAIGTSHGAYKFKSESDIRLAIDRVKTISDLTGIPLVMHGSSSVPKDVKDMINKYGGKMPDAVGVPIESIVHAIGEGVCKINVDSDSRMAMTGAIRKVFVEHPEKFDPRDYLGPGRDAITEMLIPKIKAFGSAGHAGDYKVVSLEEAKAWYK
#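 Giardia FBPA (40 nM reagent) was preincubated 10 min at RT with compound (up to 57.5 uM final), then substrate plus GAPDH/TPI/NAD/arsenate coupling system with diaphorase/resazurin was added; resorufin fluorescence (525/598 nm) was read after 20 min.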
# HCV inh: inhibitors of hepatitis C virus infection; Huh7.5.1 HCVcc-Cre infection, luciferase reporter, 44 h; AID 651820; 3.4% of 340,000 active; Potency, µM (doses to about 41.8 µM), usual class: inhibitors
#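 HCVcc-Cre virus at an moi near 0.5 was added right after compound to cells cultured 4 h from seeding (1,000 cells/well). Luciferase activity was determined 44 h later, 15 min after substrate addition at RT.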
# Numbers stand for hits; . = inactive; ? = inconclusive; / = no result given; + = active, no number. Unless noted, calls come from the whole dose curve; as a rule, active = well fitted curve in the direction sought with a large enough effect; inconclusive = small, poorly fitted or top-dose-only effect, or another doubt; inactive = no such curve, though single readings can be large; an effect the other way counts as inactive or inconclusive.
SMILES,FMDV inh,VACV Venus inh,HCMV antiviral,VACV mCherry inh,Giardia FBPA inh,HCV inh
Cn1cccc1C(=O)N1CCC[C@@]2(CCN(c3ccccc3)C2)C1,.,/,/,/,.,/
Cc1ccccc1Nc1nc(N2CCOCC2)nc(N2CCOCC2)n1,.,.,+,.,?,.
O=C(C[C@@H]1C/C=C\C[C@H](Cc2ccc(F)cc2)C(=O)OCCNC1=O)N[C@H](CO)Cc1ccccc1,.,?,.,.,/,.
CCOCCc1nn2c(=O)cc(COC(=O)CNC(=O)c3ccc(F)cc3)nc2s1,.,.,.,.,/,/
CCc1ccc(-n2nc(C)c3c2NC(=O)CSC3c2ccccc2C)cc1 (stereo not given),?,.,-80,?,/,/
COC(=O)Cc1cc(=O)[nH]c(/N=C(\N)Nc2ccc(C(C)C)cc2)n1,?,.,?,.,.,.
COC(=O)c1ccccc1-c1cc(C)cc2c1OC(CNC(=O)c1cc(C)on1)C2 (stereo not given),.,.,/,.,/,/
CCc1nnc2c(Nc3ccc(Br)c(C)c3)nc3ccccc3n12,.,.,.,.,/,/
N#CCC(=O)Nc1sc2c(c1C(N)=O)CCCC2,.,.,-62,?,?,.
Nc1nc(CN2CCN(c3ccccc3)CC2)nc(Nc2ccc(Cl)cc2)n1,31.6µM,/,-65.2,/,.,12.6µM
COc1ccc(OC)c(NC(=O)c2nc(S(=O)(=O)Cc3ccc(F)cc3)ncc2Cl)c1,22.4µM,?,-97.2,?,/,/
Fc1ccc(Cc2cn3cc(-c4ccccc4)nc3s2)cc1,.,.,.,.,/,/
COc1ccc(NC(=O)c2ccccc2SCc2ccccc2)cc1,.,.,-106,?,/,/
COc1ccc(CNC(=O)C(C)n2nc(C)c3c(C)n(-c4ccc(C)cc4)nc3c2=O)cc1 (stereo not given),?,.,-68,.,.,?
Cc1cc(Nc2ccc(Cl)cc2)nc(-c2ccccc2O)n1,.,/,.,/,.,11.2µM
COc1ccc(-c2sc3ccccc3c2-c2ccc(OCCN3CCCCC3)cc2)cc1,.,.,.,.,/,.
N#C/C(=C\c1c(Cl)cccc1Cl)c1nc2ccccc2[nH]1,.,.,-70,.,.,.
S=C1NC[C@H](Cc2cccc3ccccc23)N1CC1CCCCC1,.,.,.,?,.,2.82µM
COc1ccc(NC(=O)CCN2CCN(c3ccc(F)cc3)CC2)cc1,.,/,-76,/,.,.
O=C(N/N=C/c1ccc(Cl)cc1Cl)c1ccc2nc[nH]c2c1,.,/,.,/,/,.
COc1cc(OC)c(OC)cc1CN1CCCC(C(=O)c2ccccc2SC)C1 (stereo not given),.,.,.,.,.,.
CCOC(=O)CS(=O)(=O)c1nc(-c2ccc(F)cc2)cc(C(F)(F)F)n1,?,10µM,/,/,.,10µM
Cc1nc(SCC(=O)Nc2ccc(S(=O)(=O)N3CCOCC3)cc2)c2c(C)c(C)sc2n1,.,?,.,.,/,7.1µM
COc1cccc2c(=O)cc(C)n(CC(=O)Nc3cccc(C)c3)c12,?,/,?,/,.,8.91µM
CN(Cc1ccccc1)C(=O)c1cccc(NC(=O)Cc2cccc([N+](=O)[O-])c2)c1,?,?,?,?,/,2.82µM
O=c1ccc(S(=O)(=O)N2CCCC2)cn1Cc1ccc(Cl)cc1Cl,?,/,.,/,/,6.31µM
COc1ccc(C(=O)CSc2nc(C(C)(C)C)nc3ccccc23)cc1,?,/,?,/,.,3.98µM
C=CCNC(=O)c1ccc([N+](=O)[O-])c(Cl)c1,.,.,.,.,.,.
